Measurements: article PMC5540273 (PLoS ONE, 2017)
Values joined by “and” are separate entries in the source; they are usually repeats but may differ in a detail not shown here. Equal values may be shown once. Read-outs that look alike come from different tables or passages of the source.

How the values were obtained:
Conditions in all cases: concentration: 1 μM, replicates: in singlicate, n = 1
TLK2 = tested on: TLK2
TNIK = tested on: TNIK
TNK1 = tested on: TNK1
TNK2 = tested on: TNK2
TNNI3K = tested on: TNNI3K
TRKA = tested on: T1, TRKA
T1 construct: gene NTRK1

TRKB = tested on: TRKB
TRKC = tested on: T2, TRKC
T2 construct: gene NTRK3

TRPM6 = tested on: TRPM6
TSSK1B = tested on: TSSK1B
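Note: KINOMEscan kinase panel screen.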

Row | Compound | %Inh (TLK2) [%] | %Inh (TNIK) [%] | %Inh (TNK1) [%] | %Inh (TNK2) [%] | %Inh (TNNI3K) [%] | %Inh (TRKA) [%] | %Inh (TRKB) [%] | %Inh (TRKC) [%] | %Inh (TRPM6) [%] | %Inh (TSSK1B) [%] | %Inh (TLK2; 1 µM) | %Inh (TNIK; 1 µM) | %Inh (TNK1; 1 µM) | %Inh (TNK2; 1 µM) | %Inh (TNNI3K; 1 µM) | %Inh (TRKA; 1 µM) | %Inh (TRKB; 1 µM) | %Inh (TRKC; 1 µM) | %Inh (TRPM6; 1 µM) | %Inh (TSSK1B; 1 µM)
1 | Nc1nccc(-c2c(-c3ccc(F)cc3)ncn2C2CCN(CC(F)(F)F)CC2)n1 [SB-236560] | 0 | 6 | 0 | 10 | 0 | 70 | 35 | 18 | 0 | 0 | – | – | – | – | – | – | – | – | – | –
2 | C[C@@H](Oc1cc(-n2cnc3ccc(NC(=O)NC(C)(C)C)cc32)sc1C(N)=O)c1ccccc1Cl [GSK346294] | 0 | 0 | 0 | 9 | 13 | 33 | 0 | 0 | 0 | 20 | – | – | – | – | – | – | – | – | – | –
3 | NS(=O)(=O)CCc1cccc(Nc2nccc(-c3c(-c4cccc(NC(=O)c5c(F)cccc5F)c4)nn4ccccc34)n2)c1 [GSK336735] | 2 | 85 | 100 | 89 | 48 | 0 | 19 | 11 | 56 | 28 | – | – | – | – | – | – | – | – | – | –
4 | Cc1c(Cn2c(C)nn3c(=O)cc(N4CCOC(C)C4)nc23)cccc1C(F)(F)F (stereo not drawn) [GSK2344444] | 0 | 0 | 9 | 7 | 0 | 0 | 0 | 0 | 6 | 17 | – | – | – | – | – | – | – | – | – | –
5 | O=c1cc(N2CCOCC2)nc2n(Cc3cccc4ccccc34)ccn12 [GSK2333389] | 0 | 0 | 0 | 6 | 0 | 0 | 0 | 19 | 2 | 13 | – | – | – | – | – | – | – | – | – | –
6 | COCCNC(=O)c1ccc(-c2cc(C(=O)NC3CC3)cc(F)c2C)cc1 [GW868318] | 0 | 0 | 40 | 16 | 11 | 27 | 43 | 30 | 20 | 0 | – | – | – | – | – | – | – | – | – | –
7 | Cc1ccc(NC(=O)c2ccnc(N3CCN(C)CC3)c2)cc1-c1ccc(C(=O)NCC2CC2)cc1 [GW775604] | 0 | 0 | 34 | 0 | 0 | 0 | 0 | 0 | 0 | 0 | – | – | – | – | – | – | – | – | – | –
8 | O=C(Nc1n[nH]c2cc(-c3cccc(F)c3)ccc12)C1CC1 [SB-735464] | 0 | 72 | 9 | 0 | 0 | 4 | 2 | 38 | 7 | 0 | – | – | – | – | – | – | – | – | – | –
9 | CCn1cnc2c(N)ncnc21 [GW345098] | 0 | 17 | 7 | 10 | 4 | 24 | 0 | 7 | 81 | 20 | – | – | – | – | – | – | – | – | – | –
10 | Cl.Nc1ncnc2occ(-c3ccc(NC(=O)Nc4cc(C(F)(F)F)ccc4F)cc3)c12 [SB-707548] | 4 | 67 | 46 | 20 | 90.8 | 100 | 94.1 | 100 | 0 | 0 | – | – | – | – | – | – | – | – | – | –
11 | O=C(Nc1cccc(-c2nn3ncccc3c2-c2ccnc(Nc3cccc(C(F)(F)F)c3)n2)c1)c1c(F)cccc1F [GSK299495] | 0 | 14 | 90.5 | 49 | 8 | 0 | 39 | 20 | 33 | 5 | – | – | – | – | – | – | – | – | – | –
12 | O=C(c1ccc(-c2cc(-c3c[nH]nc3-c3ccccn3)ccn2)cc1)N1CCOCC1 [GW812171] | 13 | 30 | 0 | 0 | 0 | 0 | 0 | 0 | 17 | 0 | – | – | – | – | – | – | – | – | – | –
13 | O=c1cc(N2CCOCC2)nc2n(Cc3cccc(F)c3)ccn12 [GSK2297430] | 0 | 0 | 0 | 18 | 0 | 54 | 27 | 6 | 0 | 12 | – | – | – | – | – | – | – | – | – | –
14 | CC(C)(C)n1cnc2c(N)ncnc21 [SKF-97359] | 2 | 0 | 16 | 40 | 0 | 74 | 47 | 18 | 3 | 0 | – | – | – | – | – | – | – | – | – | –
15 | O=C1NC(=O)C(N2CCc3ccccc32)=C1c1cccc(Cl)c1 [SB-408010] | 0 | 0 | 0 | 0 | 0 | 12 | 0 | 0 | 21 | 22 | – | – | – | – | – | – | – | – | – | –
16 | CCCCCc1nc2c(N)ncnc2n1CCCCC [SKF-97255] | 20 | 0 | 19 | 0 | 0 | 0 | 0 | 0 | 13 | 0 | – | – | – | – | – | – | – | – | – | –
17 | O=c1cc(N2CCOCC2)nc2n(Cc3cccc(C(F)(F)F)c3)ccn12 [GSK2297543] | 3 | 0 | 0 | 11 | 6 | 20 | 0 | 0 | 0 | 16 | – | – | – | – | – | – | – | – | – | –

Row | Compound | %Inh (TLK2) [%] | %Inh (TNIK) [%] | %Inh (TNK1) [%] | %Inh (TNK2) [%] | %Inh (TNNI3K) [%] | %Inh (TRKA) [%] | %Inh (TRKB) [%] | %Inh (TRKC) [%] | %Inh (TRPM6) [%] | %Inh (TSSK1B) [%] | %Inh (TLK2; 1 µM) | %Inh (TNIK; 1 µM) | %Inh (TNK1; 1 µM) | %Inh (TNK2; 1 µM) | %Inh (TNNI3K; 1 µM) | %Inh (TRKA; 1 µM) | %Inh (TRKB; 1 µM) | %Inh (TRKC; 1 µM) | %Inh (TRPM6; 1 µM) | %Inh (TSSK1B; 1 µM)
18 | CNc1ncnc2[nH]ncc12 [SKF-18355] | 0 | 17 | 0 | 0 | 0 | 0 | 0 | 0 | 23 | 0 | – | – | – | – | – | – | – | – | – | –
19 | N#Cc1ccc(-c2cc(-c3c[nH]nc3-c3ccccn3)ccn2)cc1 [GW693028] | 0 | 75 | 0 | 12 | 31 | 0 | 4 | 16 | 0 | 16 | – | – | – | – | – | – | – | – | – | –
20 | COc1cc2c(cc1OC[C@@H](O)CO)ncc1c3ccc(C#N)cc3[nH]c21 | 0 | 64 | 36 | 0 | 0 | 98.8 | 90 | 66 | 0 | 3 | – | – | – | – | – | – | – | – | – | –
21 | c1ccc(-c2cc(-c3c[nH]nc3-c3ccccn3)ccn2)cc1 [GW576604] | 0 | 72 | 0 | 1 | 89 | 54 | 25 | 0 | 11 | 3 | – | – | – | – | – | – | – | – | – | –
22 | Cc1ccc(C(=O)NCC(N)=O)cc1-n1c(C)cc(OCc2ccc(F)cc2F)c(Br)c1=O | 0 | 0 | 0 | 15 | 14 | 0 | 0 | 0 | 0 | 26 | – | – | – | – | – | – | – | – | – | –
23 | COc1ccc(COc2cc(-n3cnc4ccccc43)sc2C(N)=O)cc1 [GSK1024304] | 0 | 51 | 8 | 3 | 0 | 0 | 0 | 19 | 4 | 0 | – | – | – | – | – | – | – | – | – | –
24 | COc1ccc(Nc2ncc(C#N)c(Nc3ccccc3C(N)=O)n2)cc1N1CCN(C)CC1.Cl [GSK1558669] | 99.6 | 99.3 | 100 | 94.8 | 82 | 100 | 94.8 | 94.6 | 46 | 89 | – | – | – | – | – | – | – | – | – | –
25 | Fc1ccc(-c2nn3c(OCC(F)(F)F)cccc3c2-c2ccncc2)cc1 [GW514784] | 0 | 29 | 0 | 18 | 0 | 15 | 37 | 25 | 0 | 0 | – | – | – | – | – | – | – | – | – | –
26 | O=c1cc(N2CCOCC2)nc2n(Cc3cccc(Cl)c3Cl)c(C3CC3)nn12 [GSK2358994] | 0 | 10 | 0 | 5 | 0 | 1 | 0 | 0 | 0 | 0 | – | – | – | – | – | – | – | – | – | –
27 | Cc1cccc(Cn2ccn3c(=O)cc(N4CCOCC4)nc23)c1 [GSK2297542] | 5 | 0 | 0 | 23 | 2 | 0 | 0 | 12 | 33 | 0 | – | – | – | – | – | – | – | – | – | –
28 | CC(C)Oc1ccc2c(-c3ccnc(Nc4ccc(N5CCN(C)CC5)cc4)n3)cnn2n1 [GW696155] | 95.1 | 32 | 60 | 46 | 9 | 54 | 39 | 42 | 43 | 79 | – | – | – | – | – | – | – | – | – | –
29 | COc1cc(Nc2nccc(N3CCC(NC(=O)c4cccc(NC(C)=O)c4)C3)n2)cc(OC)c1OC (stereo not drawn) [GSK1379754] | 0 | 0 | 0 | 16 | 0 | 69 | 0 | 22 | 22 | 18 | – | – | – | – | – | – | – | – | – | –
30 | O=C(NCCCN1CCOCC1)c1cccc(Nc2nccc(Nc3ccc(Oc4ccccc4)cc3)n2)c1 [GW663929] | 21 | 3 | 66 | 19 | 74 | 8 | 0 | 0 | 52 | 0 | – | – | – | – | – | – | – | – | – | –
31 | CC(C)(CN)c1nc(-c2ccc(Cl)c(O)c2)c(-c2ccncc2)[nH]1.O=C(O)C(F)(F)F [SB-477794] | – | – | – | – | – | – | – | – | – | – | 10% and 4% | 89% and 87% | 0% and 84% | 0% and 5% | 85% and 77% | 0% and 49% | 75% and 32% | 55% and 46% | 69% and 54% | 17% and 0%
32 | COc1cc2c(cc1OCCN1CCN(C)CC1)ncc1c3ccc(C#N)cc3[nH]c21 | 0 | 91 | 8 | 0 | 2 | 99.8 | 97.2 | 83 | 0 | 34 | – | – | – | – | – | – | – | – | – | –
33 | [2H]C([2H])(c1cccc(C(F)(F)F)c1C)n1ccn2c(=O)nc(N3CCOCC3)cc12 [GSK2336394] | 0 | 0 | 4 | 7 | 0 | 0 | 0 | 0 | 53 | 0 | – | – | – | – | – | – | – | – | – | –
